Assay results as given in the supplement of paper PMC3334620.
The full ranking holds about 33,000 sequences; the median of “E-score (-0.5 to 0.5)” is about -0.012, and the highest 2% start at about 0.27. This is one part of a sample in which the highest values are shown more often than they occur.

target: T1, Vhr1 (UniProt P40522); test: PBM E-score (8-mer binding enrichment) (E-score (-0.5 to 0.5)); higher = stronger / more preferred TF binding; conditions: protein concentration: 200 nM; construct: GST-full length
T1 sequence: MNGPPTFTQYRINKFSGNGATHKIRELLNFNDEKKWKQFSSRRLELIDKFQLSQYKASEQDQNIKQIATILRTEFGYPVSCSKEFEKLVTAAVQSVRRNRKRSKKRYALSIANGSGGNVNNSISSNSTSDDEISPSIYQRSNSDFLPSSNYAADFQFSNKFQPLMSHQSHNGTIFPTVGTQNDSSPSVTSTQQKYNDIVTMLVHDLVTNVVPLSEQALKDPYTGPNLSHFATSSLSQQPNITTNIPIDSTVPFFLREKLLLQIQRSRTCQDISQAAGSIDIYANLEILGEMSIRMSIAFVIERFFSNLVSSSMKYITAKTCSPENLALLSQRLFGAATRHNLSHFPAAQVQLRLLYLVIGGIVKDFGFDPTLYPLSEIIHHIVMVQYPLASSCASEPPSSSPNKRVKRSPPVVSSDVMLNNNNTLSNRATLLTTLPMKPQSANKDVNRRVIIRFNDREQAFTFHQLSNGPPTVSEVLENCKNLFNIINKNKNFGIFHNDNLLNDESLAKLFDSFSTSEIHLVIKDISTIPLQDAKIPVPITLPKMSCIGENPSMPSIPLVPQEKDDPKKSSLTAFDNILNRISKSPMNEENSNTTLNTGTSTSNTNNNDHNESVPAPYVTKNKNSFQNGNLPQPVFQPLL
Procedure: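 Universal 'all 10-mer' protein binding microarrays (Agilent AMADID 015681) probed with GST-tagged S. cerevisiae TFs (full-length or DBD) made by in vitro transcription/translation (PURExpress), about 100-200 nM. Bound TF was detected with fluorescent anti-GST. Each ungapped 8-mer (which stands for itself and its reverse complement) is scored by the PBM enrichment score (E-score), a modified Wilcoxon-Mann-Whitney statistic from -0.5 to +0.5, computed with the Universal PBM Analysis Suite. Scale: above 0.35 generally sequence-specific binding.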

| Sequence | PBM E-score |
| --- | --- |
| AGACTCAG | 0.242 |
| CGACTGTC | 0.102 |
| AAGAAACA | -0.161 |
| AAACTGGG | -0.192 |
| ACTCGCCG | 0.306 |
| CGCCACGA | -0.0781 |
| GACGACGC | -0.049 |
| AAAAAAGC | -0.19 |
| AATCCTAC | -0.159 |
| ACGGCGAA | 0.0608 |
| AAATCAGC | 0.121 |
| ATAATACC | 0.212 |
| CGTCACGA | 0.00392 |
| CGGAGTAA | 0.0314 |
| AGAACCAA | -0.0911 |
| AATCACAT | 0.17 |
| AGTGTACG | 0.163 |
| ACTCATAC | 0.284 |
| AGGCTACA | 0.0844 |
| AGAAAATG | -0.163 |
| ATGACCCA | 0.362 |
| GAAACACA | 0.0985 |
| CGATTTAG | -0.0352 |
| TACACACA | 0.268 |
| ACTGCGAG | 0.0985 |

| Sequence | PBM E-score |
| --- | --- |
| AACAGTCA | 0.192 |
| CCCGCCGA | 0.00185 |
| AGAAAATA | -0.0162 |
| ACGACTAG | 0.162 |
| TAGTCTGA | 0.218 |
| AATGATGC | 0.0924 |
| GGTCGCGA | 0.194 |
| CCTATCAA | -0.182 |
| GTTAGTGA | 0.0216 |
| ACTCTTAC | 0.163 |
| GACAGCAA | -0.0406 |
| GGTGGGAA | 0.04 |
| CCATCGAG | 0.0908 |
| CGAGAGCG | -0.118 |
| CCGTTACG | -0.0486 |
| CCGACTGC | 0.126 |
| AGTCACCC | 0.446 |
| AAGAATGG | -0.12 |
| GTCCATCA | -0.104 |
| ACTACTCA | 0.238 |
| GCAATCAC | 0.159 |
| GAGTCGGC | 0.411 |
| CAAAATCC | 0.096 |
| CTAAAGAG | -0.0856 |
| CAAGAATC | 0.179 |

| Sequence | PBM E-score |
| --- | --- |
| CTTGAGTA | 0.0408 |
| AAACACTA | 0.0776 |
| ATTAGTTG | 0.0201 |
| GATTCACA | 0.326 |
| CAACCTCC | 0.0131 |
| CGTCATTA | -0.122 |
| GAGTGTGC | 0.0366 |
| GTCTGAAA | -0.0548 |
| ACGCACAG | 0.04 |
| AATGAGTC | 0.426 |
| ACTCATGC | 0.322 |
| CACTCAGC | 0.044 |
| ACTCCACG | -0.104 |
| CATGATTA | 0.369 |
| ACTTCTAT | -0.0176 |
| CCCGCCGC | 0.36 |
| CAGCGAGC | 0.135 |
| ACCGCGGC | 0.0296 |
| CACTACCA | 0.208 |
| ATTCATGG | 0.21 |
| TACTATGA | 0.317 |
| ATCGACGG | 0.0804 |
| CAGGAATC | 0.313 |
| ACCCGCGG | 0.275 |
| CGGCGGGC | 0.221 |

| Sequence | PBM E-score |
| --- | --- |
| ATGCTAAG | -0.0834 |
| ACGTCACC | -0.0531 |
| GGGACACA | 0.297 |
| GACGTTAC | -0.062 |
| CCATATGA | 0.176 |
| CACGAATA | 0.066 |
| CATCGATG | 0.302 |
| AGTTAGTC | 0.291 |
| ACCATGAG | 0.0389 |
| GAGAGTCC | -0.0872 |
| ACTGCTCA | 0.0795 |
| AATCATAG | 0.329 |
| AGTGGGAC | 0.0716 |
| ATCTCAGA | 0.00554 |
| CGCAATCC | -0.0979 |
| GGGATCAA | -0.109 |
| CTAAACAG | -0.00454 |
| AAGTCGCA | 0.173 |
| AGAGTCCT | -0.17 |
| ACTATCAA | 0.112 |
| TATAGTAA | 0.15 |
| CCAGGACA | -0.0732 |
| ACCACATG | 0.262 |
| ACTCACCG | 0.309 |
| AACACACC | 0.27 |

| Sequence | PBM E-score |
| --- | --- |
| TGCAATAA | -0.0029 |
| AGACTCCA | 0.133 |
| GATTCAGC | 0.149 |
| CCGACTTA | -0.0517 |
| GGCCATAC | 0.0276 |
| ACGAACCA | 0.273 |
| GATGATTA | 0.337 |
| AGCTGACG | -0.12 |
| ATCCATCG | 0.0134 |
| ATGATTCA | 0.443 |
| CAACAACA | 0.234 |
| TAATCGTA | 0.114 |
| GCAGTCAA | 0.0401 |
| GTACCCGA | -0.161 |
| AGAGTACT | 0.0467 |
| CTCAACTA | 0.106 |
| AACTCACG | 0.109 |
| CCACACCC | 0.197 |
| CACACACC | 0.235 |
| CCTGCACA | -0.0959 |
| GCTGGGAA | 0.0455 |
| ACCAACAG | 0.046 |
| GCAGTCTA | -0.0301 |
| AGTGCACA | 0.0902 |
| AGCATCTC | 0.0587 |

| Sequence | PBM E-score |
| --- | --- |
| GTGGTTCA | 0.254 |
| GGACTCAC | 0.372 |
| ATGACTAC | 0.462 |
| CTTCATTC | -0.0777 |
| AACTGGGT | -0.041 |
| GCGCGCGA | 0.185 |
| ACAGGCGC | -0.173 |
| ACTCCAGA | 0.0505 |
| AGTCGGCA | 0.282 |
| AGTGTTGG | 0.107 |
| GCGCGAAC | 0.0578 |
| AGTGACGA | 0.139 |
| GACCACGC | 0.148 |
| CTTTCACC | -0.204 |
| AATATCAA | 0.0811 |
| ACCCATGG | 0.211 |
| CGCGACTC | 0.449 |
| GATGGGTA | 0.285 |
| CTCATCAG | 0.312 |
| AGTACACA | 0.284 |
| ACCGGACT | -0.0358 |
| GCGCTGGA | 0.168 |
| AACTGAGG | -0.0666 |
| AACCCTGA | 0.286 |
| ATGCAGTC | 0.184 |

| Sequence | PBM E-score |
| --- | --- |
| ATCTTCTG | -0.113 |
| CGGCAGTA | -0.109 |
| GCTCTCAA | -0.0323 |
| ACCGAGTG | 0.13 |
| AAGCCTCG | 0.00094 |
| CTGGGTAC | 0.196 |
| ATCATTAA | 0.0987 |
| GAGTAACA | 0.286 |
| AGTCAGAT | 0.27 |
| TCAAGTCA | 0.111 |
| ACTGGTCG | 0.0753 |
| GACTTGAA | -0.152 |
| TCTCAACA | 0.113 |
| ATGAATCA | 0.423 |
| AGATATGA | 0.161 |
| CAGTTGCG | 0.107 |
| ACTCATCC | 0.412 |
| AAGAGTCG | 0.281 |
| ATAATCAT | 0.389 |
| GAAGAGTC | 0.194 |
| CACAATGC | 0.132 |
| ATAACTCG | 0.0214 |
